Among the data in PubChem BioAssay are inhibition values, retold here.

Several values for one entry are separate records, joined by “and”; a condition that tells them apart may be missing. Equal entries are not always repeated. Activity calls are given as the source filed them. Cut-off read from the data, not from the text of the source, unless noted: active = inhibition above about 33%; inactive = the rest.

In general, inhibition refers to the change of the read-out against control, counted positive when it falls.

In one assay the target is Steroidogenic factor 1 (Homo sapiens) (UniProt Q13285). As to the kind of experiment: SF1 (NR5A1) inverse agonists, counter-screen for LRH-1 inverse agonist project, cell-based, luminescence, high throughput (AID 651614; in the data active = inhibition above about 44%;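 note: cells cotransfected with StAR promoter reporter and SF1 expression vector; 0% = vehicle on cells with receptor and 100% = vehicle on cells lacking receptor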). The conditions noted are these: cell-based SF1 luciferase reporter, at 3.6 µM, hits give high values.
Sequence of Steroidogenic factor 1 (Homo sapiens) (Q13285 whole entry, looked up): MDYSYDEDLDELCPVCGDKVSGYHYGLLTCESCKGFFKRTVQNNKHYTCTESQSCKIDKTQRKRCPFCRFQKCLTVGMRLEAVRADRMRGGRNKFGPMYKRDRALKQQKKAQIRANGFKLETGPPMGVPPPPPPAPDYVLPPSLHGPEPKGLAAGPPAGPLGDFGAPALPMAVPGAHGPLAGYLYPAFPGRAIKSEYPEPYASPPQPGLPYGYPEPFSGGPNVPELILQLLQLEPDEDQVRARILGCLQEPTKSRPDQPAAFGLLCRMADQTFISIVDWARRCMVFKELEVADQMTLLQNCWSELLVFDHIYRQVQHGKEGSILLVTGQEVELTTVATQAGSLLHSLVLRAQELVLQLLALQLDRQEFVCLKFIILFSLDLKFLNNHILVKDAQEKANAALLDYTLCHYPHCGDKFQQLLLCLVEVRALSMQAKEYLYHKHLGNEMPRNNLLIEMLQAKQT
As for `COc1ccc(Nc2ccncc2[N+](=O)[O-])cc1`, the inhibition is 64.4% (active).
The same measure, in the same setting: with `CCOC(=O)c1c2c(n(-c3ccc(OC)cc3)c1C)C(=O)C(=O)c1ccccc1-2` the figure was 63.8% (active); with `CN1/C(=C\C(=O)C[n+]2ccc3ccccc3c2)C(C)(C)c2ccccc21`, 77.6% (active); with `Cn1nccc1C(=O)NC1CCCc2c1cnn2-c1ccc(C(C)(C)C)cc1` (stereo not given), 69.7% (active).
As for `CCCCCCCCCCCCCCCCn1cc[n+](C)c1`, the inhibition was 70.5% (active).
For `Cc1ccc(S(=O)(=O)/C(=C/Cl)NC(=O)c2ccccc2)cc1`, the inhibition is 51.5% (active).
As to `Cc1ccc(NC2=C(N3CCCCC3)C(=O)c3ccccc3C2=O)cc1`, the inhibition was -5.93% (inactive).
Still for that read-out and setting: in the case of `Clc1ccc(C2=Nn3c(nnc3-c3n[nH]c4c3CCC4)SC2)cc1` it was 66.8% (active).
Same read-out and setting: in the case of `CC(=O)c1cn(CC(=O)Nc2ccc(C)cc2C)c2ccccc12` it was 64.5% (active); in that of `C=C1C(=O)[C@]23C[C@H]1CCC2[C@@]1(C)C(C[C@@H]3O)[C@](C)(C(=O)OC)CC[C@@H]1OC(C)=O` (stereo not given in full), 80.6% (active).
Turning to `CCCCCCCCCCCCCCCC[n+]1ccccc1`, the inhibition was 57.7% (active) and 48.1% (active).
On the same count and under the same terms, in the case of `CCOc1ccc(-n2c(-c3ccccc3)c[n+]3c2CCCCC3)cc1` it was 72.3% (active); in that of `COC(=O)/C=C/C(=O)Nc1cccc(C(F)(F)F)c1`, 58.7% (active); in that of `Cc1ccccc1C(=O)N/N=C/c1ccc([N+](=O)[O-])s1`, 65% (active).
Take `Brc1ccc(C2=Nn3c(nnc3-c3n[nH]c4c3CCC4)SC2)cc1`: the inhibition is 51% (active).
Consider `CCOc1ccc(Nc2cc(C)nc(-n3nc(C)cc3C)n2)cc1`, for which the inhibition was 64.8% (active).
Same read-out and setting: with `NS(=O)(=O)c1ccc(Sc2nc3ccccc3s2)c([N+](=O)[O-])c1` the figure was 67.5% (active); with `CC(C)N(c1ccccc1)c1ccc(NC(=O)CCl)cc1`, 60.9% (active).
The same measure, in the same setting: in the case of `O=C(Nc1sc2c(c1C(=O)O)CCCCC2)c1ccccc1` it was 59% (active).
The same measure, in the same setting: in the case of `CC(=O)Nc1ccc(Oc2sc(C(=O)c3ccccc3)c(N)c2C#N)cc1` it was 66.7% (active); in that of `C/C(=N\NC(N)=S)C12CC3CC(CC(C3)C1)C2`, 71.4% (active); in that of `CC[C@@H](C(=O)[C@@H](C)[C@@H](O)[C@H](C)CCc1ccc(C)c(O)c1C(=O)O)[C@H]1O[C@](CC)([C@H]2CC[C@](O)(CC)[C@H](C)O2)C[C@@H]1C`, 61.2% (active).
Turning to `O=C(OCC12CC3CC(CC(C3)C1)C2)c1ccc(NCc2cc(O)ccc2O)cc1`, the inhibition was 67.2% (active).
On the same count and under the same terms, in the case of `c1ccc(CCNc2nc(-c3ccccn3)nc3ccccc23)cc1` it was 82.7% (active); in that of `CCCCCc1ccc(OCCCC[n+]2cccc(C)c2)c(CCCCC)c1`, 68.9% (active); in that of `O=C(CCl)N(c1ccccc1)C1CCCCC1`, 66.2% (active).
Same read-out and setting: with `COc1cc(/C=C/C(=O)c2ccc(C)cc2)ccc1OCC#N` the figure was 36.5% (inactive).
On the same count and under the same terms, with `O=S(=O)(NCC1CCCO1)c1ccc(-c2ccc(S(=O)(=O)NCC3CCCO3)cc2)cc1` (stereo not given) the figure was 61.2% (active); with `COc1cc(/C=N/NC(N)=S)cc(Br)c1OCc1ccccc1F`, 70.8% (active).
With `NC(=O)c1ccc(N2CCN(S(=O)(=O)c3cccs3)CC2)c([N+](=O)[O-])c1`, the inhibition is 63.9% (active).
On the same count and under the same terms, in the case of `CCOc1ccc(-n2c(-c3ccc(Br)cc3)c[n+]3c2CCCCC3)cc1` it was 60.1% (active); in that of `O=C(NCc1cccnc1)/C(=C\c1ccc(-c2cccc(Cl)c2)o1)S(=O)(=O)c1ccccc1`, 89.3% (active).
The same measure, in the same setting: with `Cc1cc(C)c(S(=O)(=O)/N=C2\C=C(Nc3ccc(C(=O)O)cc3)C(=O)c3ccccc32)c(C)c1` the figure was 61% (active); with `Nc1cc(Cc2ccccc2)ccc1O`, 33.2% (inactive); with `CCOc1ccc(-c2c[n+]3c(n2-c2ccccc2)CCCCC3)cc1`, 69.1% (active).
Regarding `c1cnc2c(c1)ccc1cccnc12`, the inhibition is 59.1% (active) and 70.5% (active).
`S=C(NCCCc1cnc[nH]1)NCCCN(Cc1ccc(Cl)cc1)c1ccc(Br)cn1`: the inhibition was 96.4% (active).
The same measure, in the same setting: with `N=c1c2c(n(Cc3ccccc3)c3c1CCC3)CCC2` the figure was 72.9% (active).
Still for that read-out and setting: in the case of `Cc1ccc2c(c1C)-c1c(ccc(C)c1C)C(=O)C2=O` it was 80.5% (active); in that of `COc1ccc(-n2c(-c3ccc(Br)cc3)c[n+]3c2CCc2ccccc2-3)cc1`, 65% (active).

Tested on in the next assay: not listed separately
As to the kind of experiment: VP16 transactivation reporter inhibitors, counter-screen for LRH-1 inverse agonist project, cell-based, luminescence, high throughput (AID 651615). The settings on record: Gal4-VP16 luciferase reporter cells, at 3.6 µM, hits give high values. For orientation: Counterscreens check selectivity or assay interference.
As for `COc1ccc(Nc2ccncc2[N+](=O)[O-])cc1`, the inhibition was 39.3% (active).
The same measure, in the same setting: in the case of `CCOC(=O)c1c2c(n(-c3ccc(OC)cc3)c1C)C(=O)C(=O)c1ccccc1-2` it was 50.3% (active); in that of `CN1/C(=C\C(=O)C[n+]2ccc3ccccc3c2)C(C)(C)c2ccccc21`, 66.7% (active); in that of `Cn1nccc1C(=O)NC1CCCc2c1cnn2-c1ccc(C(C)(C)C)cc1` (stereo not given), 58.2% (active).
On the same count and under the same terms, with `CCCCCCCCCCCCCCCCn1cc[n+](C)c1` the figure was 64.4% (active); with `Cc1ccc(S(=O)(=O)/C(=C/Cl)NC(=O)c2ccccc2)cc1`, 38.8% (active).
On the same count and under the same terms, with `Cc1ccc(NC2=C(N3CCCCC3)C(=O)c3ccccc3C2=O)cc1` the figure was -11.3% (inactive); with `Clc1ccc(C2=Nn3c(nnc3-c3n[nH]c4c3CCC4)SC2)cc1`, -54.9% (inactive); with `CC(=O)c1cn(CC(=O)Nc2ccc(C)cc2C)c2ccccc12`, 47.4% (active).
As to `C=C1C(=O)[C@]23C[C@H]1CCC2[C@@]1(C)C(C[C@@H]3O)[C@](C)(C(=O)OC)CC[C@@H]1OC(C)=O` (stereo not given in full), the inhibition is 76.2% (active).
The same measure, in the same setting: with `CCCCCCCCCCCCCCCC[n+]1ccccc1` the figure was 52.6% (active) and 48.9% (active).
On the same count and under the same terms, with `CCOc1ccc(-n2c(-c3ccccc3)c[n+]3c2CCCCC3)cc1` the figure was 66.2% (active); with `COC(=O)/C=C/C(=O)Nc1cccc(C(F)(F)F)c1`, 28.6% (inactive).
On the same count and under the same terms, in the case of `Cc1ccccc1C(=O)N/N=C/c1ccc([N+](=O)[O-])s1` it was 24.8% (inactive); in that of `Brc1ccc(C2=Nn3c(nnc3-c3n[nH]c4c3CCC4)SC2)cc1`, -33.2% (inactive); in that of `CCOc1ccc(Nc2cc(C)nc(-n3nc(C)cc3C)n2)cc1`, 57.4% (active).
On to `NS(=O)(=O)c1ccc(Sc2nc3ccccc3s2)c([N+](=O)[O-])c1`, for which the inhibition was 55.2% (active).
Same read-out and setting: in the case of `CC(C)N(c1ccccc1)c1ccc(NC(=O)CCl)cc1` it was -7.77% (inactive); in that of `O=C(Nc1sc2c(c1C(=O)O)CCCCC2)c1ccccc1`, 53.1% (active); in that of `CC(=O)Nc1ccc(Oc2sc(C(=O)c3ccccc3)c(N)c2C#N)cc1`, 7.59% (inactive).
On the same count and under the same terms, with `C/C(=N\NC(N)=S)C12CC3CC(CC(C3)C1)C2` the figure was 48.1% (active); with `CC[C@@H](C(=O)[C@@H](C)[C@@H](O)[C@H](C)CCc1ccc(C)c(O)c1C(=O)O)[C@H]1O[C@](CC)([C@H]2CC[C@](O)(CC)[C@H](C)O2)C[C@@H]1C`, 60% (active); with `O=C(OCC12CC3CC(CC(C3)C1)C2)c1ccc(NCc2cc(O)ccc2O)cc1`, 72.7% (active).
For `c1ccc(CCNc2nc(-c3ccccn3)nc3ccccc23)cc1`, the inhibition is 69.1% (active).
The same measure, in the same setting: with `CCCCCc1ccc(OCCCC[n+]2cccc(C)c2)c(CCCCC)c1` the figure was 71.2% (active); with `O=C(CCl)N(c1ccccc1)C1CCCCC1`, 16.5% (inactive); with `COc1cc(/C=C/C(=O)c2ccc(C)cc2)ccc1OCC#N`, 44.4% (active).
As for `O=S(=O)(NCC1CCCO1)c1ccc(-c2ccc(S(=O)(=O)NCC3CCCO3)cc2)cc1` (stereo not given), the inhibition was 56.7% (active).
For the molecule `COc1cc(/C=N/NC(N)=S)cc(Br)c1OCc1ccccc1F`, the inhibition was 40.5% (active).
As for `NC(=O)c1ccc(N2CCN(S(=O)(=O)c3cccs3)CC2)c([N+](=O)[O-])c1`, the inhibition is 46.1% (active).
The same measure, in the same setting: with `CCOc1ccc(-n2c(-c3ccc(Br)cc3)c[n+]3c2CCCCC3)cc1` the figure was 67.5% (active); with `O=C(NCc1cccnc1)/C(=C\c1ccc(-c2cccc(Cl)c2)o1)S(=O)(=O)c1ccccc1`, 74.9% (active).
On the same count and under the same terms, with `Cc1cc(C)c(S(=O)(=O)/N=C2\C=C(Nc3ccc(C(=O)O)cc3)C(=O)c3ccccc32)c(C)c1` the figure was 43.8% (active); with `Nc1cc(Cc2ccccc2)ccc1O`, -10.3% (inactive).
Still for that read-out and setting: in the case of `CCOc1ccc(-c2c[n+]3c(n2-c2ccccc2)CCCCC3)cc1` it was 66.9% (active).
In the case of `c1cnc2c(c1)ccc1cccnc12`, the inhibition is 50.6% (active) and 74.9% (active).
The same measure, in the same setting: in the case of `S=C(NCCCc1cnc[nH]1)NCCCN(Cc1ccc(Cl)cc1)c1ccc(Br)cn1` it was 82.4% (active).
Same read-out and setting: in the case of `N=c1c2c(n(Cc3ccccc3)c3c1CCC3)CCC2` it was 62.4% (active); in that of `Cc1ccc2c(c1C)-c1c(ccc(C)c1C)C(=O)C2=O`, 73.8% (active).
The same measure, in the same setting: in the case of `COc1ccc(-n2c(-c3ccc(Br)cc3)c[n+]3c2CCc2ccccc2-3)cc1` it was 73% (active).
